Source: PubChem
CTSL1 counter: counter-screen for PFM18AAP inhibitors: inhibitors of F. hepatica cathepsin L1; recombinant F. hepatica cathepsin L1, Z-Leu-Arg-MCA fluorescence; inhibition, % at 5.96 µM; 300,000 tested, 0.49% active; AID 1906;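 active = inhibition above the mean of all tested compounds plus 3 SD, set per screening campaign, cut at about 17% in these data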
PAFAH1B2 inh: PAFAH1B2 (human) inhibition. P68402. recombinant PAFAH1B2, FP-rhodamine activity probe, fluorescence polarization. inhibition, % at 3.39 µM. 340,000 tested, 1.2% active. AID 492953;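 active = inhibition above the mean of all tested compounds plus 3 SD, cut at about 24% in these data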
Target sequence (P68402 whole entry, looked up): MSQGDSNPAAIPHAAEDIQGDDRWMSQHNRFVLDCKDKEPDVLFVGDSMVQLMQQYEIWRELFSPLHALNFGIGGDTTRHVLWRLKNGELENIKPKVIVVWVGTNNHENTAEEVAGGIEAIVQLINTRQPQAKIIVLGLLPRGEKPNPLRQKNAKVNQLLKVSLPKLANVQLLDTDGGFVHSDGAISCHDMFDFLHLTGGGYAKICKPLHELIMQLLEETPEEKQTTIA
PP5 primary: PP5 (human) phosphatase inhibition; purified PP5c, OMFP substrate fluorescence; P53041; 320,000 tested, 0.18% active; inhibition, % at 6.7 µM;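 active = inhibition above the campaign's mean inhibition across all tested compounds plus 3 SD, cut at about 9.5% in these data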
pPAFAH FP inh: pPAFAH (human) enzyme inhibition. Q13093. recombinant pPAFAH, FP-rhodamine probe fluorescence polarization. inhibition, % at 3.39 µM. 330,000 tested, 1.5% active;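 active = inhibition above the mean inhibition across the screen plus 3 SD, cut at about 25% in these data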;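 also: inhibitors block binding of the rhodamine activity-based probe so polarization drops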
PAFAH1B3 inh: PAFAH1B3 (human) inhibition; Q15102; recombinant PAFAH1B3, FP-rhodamine probe, fluorescence polarization; inhibition, % at 3.39 µM; 340,000 tested, 0.28% active; AID 492972;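 active = inhibition above the screen-wide average of all tested compounds plus 3 SD, cut at about 25% in these data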
Target sequence (Q15102 whole entry, looked up): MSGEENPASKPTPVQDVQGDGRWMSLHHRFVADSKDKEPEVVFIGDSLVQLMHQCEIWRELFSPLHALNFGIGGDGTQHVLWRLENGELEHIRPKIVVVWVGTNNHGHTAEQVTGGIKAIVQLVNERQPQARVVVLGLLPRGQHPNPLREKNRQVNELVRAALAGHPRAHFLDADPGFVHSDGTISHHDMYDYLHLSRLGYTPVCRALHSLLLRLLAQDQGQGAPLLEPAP
PAFAH2 inh: PAFAH2 (human) inhibition. recombinant PAFAH2, FP-rhodamine activity probe, fluorescence polarization. inhibition, % at 3.39 µM. 340,000 tested, 0.99% active. AID 492956;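 active = inhibition above the mean over all tested compounds plus 3 SD, cut at about 30% in these data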;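 also: inhibitors block probe labeling of enzyme so polarization drops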
PP5 conf: PP5 (human) inhibition, confirmation | Purified PP5, fluorogenic phosphatase substrate, fluorescence | AID 2331 | inhibition, % at 6.7 µM | shares compounds with PP5 primary | 460 tested, 22% active; in the data active = inhibition above about 9.5%
PP1 counter 3x: PP1 phosphatase inhibition, counter-screen for PP5 inhibitors; shares compounds with PP5 primary; PP1 enzyme, fluorescent phosphatase substrate; inhibition, % at 6.7 µM; 460 tested, 4% active; in the data active = inhibition above about 16%
Each line names hits and unclear results; the compound was inactive in the other large screens (follow-up assays come after a bar, where shown). This is a sample that favours compounds with a hit; in the whole collection about 3% have one here.

O=C(O)C1C2C=CC(O2)C1C(=O)Nc1ccc(S(=O)(=O)N2CCc3ccccc32)cc1 (configuration not stated)	PP5 primary 17 | PP5 conf inactive | PP1 counter 3x inactive
Cc1ccc(/C=N/Nc2cccc(C(=O)O)c2)s1	none
O=C(c1cc(-c2ccc(Cl)cc2)n(-c2ccc(Cl)cc2)n1)N1CCOCC1	PP5 primary 13 | PP5 conf inactive | PP1 counter 3x inactive
O=C(CSc1nnc(CNC(=O)c2c(F)cccc2F)o1)NCc1ccc(F)cc1	none
COc1ccc(C(=O)NC(=S)NNC(=O)c2ccco2)cc1	none
CCOc1cc(/C=C2\C(=O)N(c3ccc(C(N)=O)cc3)N=C2C)ccc1OC(=O)c1cccs1	PP5 primary 12 | PP5 conf inactive | PP1 counter 3x inactive
Oc1c(Cl)cc(Cl)cc1C=Nc1cc(C(F)(F)F)ccc1N1CCc2ccccc2C1	pPAFAH FP inh 28
O=C1C2C3C=CC(CC3)C2C(=O)N1c1ccccc1[N+](=O)[O-] (configuration not stated)	CTSL1 counter 18.7
CN(C)c1nc(SCCOC(=O)COc2ccc(Cl)cc2Cl)nc(N(C)C)n1	PP5 primary 11 | PP5 conf inactive | PP1 counter 3x inactive
CN(C(=O)COC(=O)C(C)(C)Oc1ccc(Cl)cc1)c1c(N)n(Cc2ccccc2)c(=O)[nH]c1=O	pPAFAH FP inh 28.9
COc1ccc(Cl)cc1NC(=O)CSc1sc2c(O)cc(=O)[nH]c2c1C#N	none
O=C(CCOc1ccccc1)NNC(=O)c1ccccc1	none (no result: CTSL1 counter, PP5 primary)
CCC(C)(C)NC(=O)CN(C(=O)CCC(=O)Nc1nccs1)c1ccc2c(c1)OCCO2	none
CCCOC(=O)c1ccc(NC(=O)C2C3C=CC(O3)C2C(=O)O)cc1 (configuration not stated)	PP5 primary 21 | PP5 conf inactive | PP1 counter 3x inactive
COCC(C)n1c(-c2ccc3c(c2)NC(=O)CO3)csc1=Nc1ccc(OC(F)F)cc1 (configuration not stated)	PP5 primary 12 | PP5 conf inactive | PP1 counter 3x inactive
Cc1ccc2[nH]c(O)c(N=Nc3ccccc3[N+](=O)[O-])c2c1	none (no result: CTSL1 counter, PP5 primary, pPAFAH FP inh)
O=C(O)C1C2C=CC(O2)C1C(=O)Nc1ccc2c(c1)OCCO2 (configuration not stated)	PP5 primary 15 (no result: PAFAH1B2 inh, PAFAH1B3 inh, PAFAH2 inh) | PP5 conf inactive | PP1 counter 3x inactive
Cc1ccc(NC(=O)CNC(=O)c2ccco2)cc1	none
CCOc1ccc(NC(=O)CC(=O)Nc2ccc(OCC)cc2)cc1	none
O=C(CCOc1ccccc1)Nc1ccnn1C1CCN(CCc2ccccc2)CC1	none
Cc1ccc(S(=O)(=O)n2cc(CO)c3ccccc32)cc1	PAFAH1B2 inh 47 (no result: CTSL1 counter, PP5 primary, pPAFAH FP inh)
C[C@@H](OC(=O)N1CCCCC1)[C@H]1O[C@]2(C)CCCC[C@H]1O2	none (no result: CTSL1 counter)
Cc1cc(C)c(C)c(C(=O)C(=O)c2ccccc2)c1	none (no result: CTSL1 counter, PP5 primary, pPAFAH FP inh)
Cc1ccc(S(=O)(=O)N2CCN(C(=O)COC(=O)COc3ccc(Cl)cc3)CC2)c(C)c1	none (no result: CTSL1 counter, PP5 primary, pPAFAH FP inh)
Cc1ccc(/C=C2\Oc3c(ccc(O)c3CN3CCN(C)CC3)C2=O)cc1	none
O=C(CNS(=O)(=O)c1ccc(Br)s1)NCCc1ccc(Cl)cc1	PAFAH1B2 inh 29.3
CCCCNC(=O)c1onc(CSc2ccccc2)c1C(=O)NCCCC	none
COCCN1C=C2C(=O)C(C)(OC(=O)CCC(=O)OC)C(=O)C=C2C=C1C1CC1 (configuration not stated)	PP5 primary 17 | PP5 conf 43 | PP1 counter 3x 17
CCN(C(=O)CSc1nnc(-c2ccc(OC)cc2)n1C(C)C)C1CCS(=O)(=O)C1 (configuration not stated)	none (no result: CTSL1 counter, PP5 primary)
O=C(Oc1ccccc1)N1CCCC1	none
CCOc1ccc2nc(SCC(=O)N3CCCCCC3)c(C#N)cc2c1	none
CC(=O)c1ccc(NC(=O)C2C3C=CC(O3)C2C(=O)O)cc1 (configuration not stated)	PP5 primary 24 | PP5 conf inactive | PP1 counter 3x inactive
COc1ccc(CCC(=O)Nc2nnc(C(C)(C)C)s2)cc1	PP5 primary 13 | PP5 conf inactive | PP1 counter 3x inactive
O=S(=O)(c1ccc(Br)s1)n1cccn1	PP5 primary 12 | PP5 conf inactive | PP1 counter 3x inactive
CCOc1cc(S(=O)(=O)n2cc(-c3ccc(F)cc3)c(N)n2)cc(OCC)c1OCC	PP5 primary 11 | PP5 conf inactive | PP1 counter 3x inactive
